Molecules are shown by their SMILES. This is one part of the list. The source made the active and inactive calls.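 How the source made its calls: active means proliferation increase above 40% at any of the four tested concentrations; inactive means the rest.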

The nature of the assay: inducers of beta-cell proliferation in MIN6, confirmation, MIN6 cells, mouse (AID 463095). The settings on record: ATPlite luminescence, 48 h, cells kept in 0.2% serum, scaled between 0.2% and 10% serum; series mostly up to 50 µM. On the technique in general: In ATP-based viability assays light output follows the ATP content of the culture.
As to `Cc1ccc(S(=O)(=O)N2CCCCC2)cc1C(=O)N1CCN(CCO)CC1`, the result was inactive.
In the case of `CCOC(=O)C1=C(CC)OC(N)=C(C#N)C1c1ccc(F)cc1F` (stereo unspecified), the compound was called inactive.
Regarding `COc1ccc(CCn2c(=N)c(C(=O)NCc3ccco3)cc3c(=O)n4cccc(C)c4nc32)cc1`, the outcome was inactive.
Take `Cc1ccccc1CNC(=O)CCC(=O)N1Cc2ccccc2Oc2ncccc21`: the compound was classed as inactive.
With `Cc1ccccc1NC(=S)NNC(=O)c1cccc(Br)c1`, the call was inactive.
For `Cn1cc(CN2CCC(C(O)CCc3ccccc3)CC2)c(-c2ccccc2F)n1` (stereo unspecified), the call was inactive.
As to `CC(=O)c1ccc(S(=O)(=O)NCc2nnnn2-c2ccccc2)cc1`, the compound was called inactive.
Regarding `Cc1cc(NC(=O)c2ccco2)c(=O)n(Cc2c(F)cccc2Cl)c1`, the call was inactive.
Regarding `CCn1c(=O)n(CC)c2cc(N3CCCC3)c(NC(=O)c3ccccc3Br)cc21`, the compound was called inactive.
As to `CC(=O)OC(C(=O)NC1CCCCC1)c1ccccc1` (stereo unspecified), the result was inactive.
As to `COc1cccc(CNC(=O)CCC2CCCN(C(=O)c3ccoc3C)C2)c1` (stereo unspecified), the call was inactive.
With `O=C(NNC(=S)NCc1ccccc1)c1ccc(OC(F)F)cc1`, the outcome was inactive.
For the compound `CC(=O)c1cccc(NC(=O)COc2ccc(S(=O)(=O)N3CCOCC3)cc2)c1`, the compound was called inactive.
For `CC(=O)c1cnc(-c2ccccc2)s1`, the call was inactive.
Turning to `CCn1c(=O)c([N+](=O)[O-])c(NCc2ccc3c(c2)OCO3)c2ccccc21`, the compound was called inactive.
On to `COc1ccccc1N=Cc1c(O)c2ccccc2oc1=O`, for which the compound was called inactive.
In the case of `Cn1nc(-c2ccccc2)c2cc([N+](=O)[O-])ccc21` it was “inactive”; in that of `COc1ccc(-c2nnn(Cc3nc(N)nc(N4CCCCC4)n3)n2)cc1`, “inactive”.
With `Cc1ccc(C(=O)Nc2ccc(NC(=O)c3cccs3)cc2)c(C)c1`, the result was inactive.
In the case of `CC/C(=N/Nc1ccccc1)c1cnnc(SC)n1` it was “inactive”; in that of `O=C(Nc1ccc(F)cc1)C1CCCN(S(=O)(=O)c2ccc(-n3cnnn3)cc2)C1` (stereo unspecified), “inactive”.

Source of the values: PubChem BioAssay AID463095 (Sanford-Burnham Center for Chemical Genomics, 2010).
